Experimental data as given in PubChem BioAssay (Tox21).
Inconclusive results are not listed. A call without a number means that no potency is given here. Unmarked numbers belong to inactive results. Activity calls are given as the source filed them. Calls come from the whole dose curve; as a rule, active = well fitted cell-killing curve with a large enough effect in the repeat runs; inconclusive = weak or mixed curves, or effect the other way; inactive = flat fitted curve, though single readings scatter.

How the values were obtained:
[1] = cAMP Responsive Elements (CRE) small molecule antagonists, cell-based qHTS assay: qHTS cell viability counter screen (AID 2060913); note: nearly all actives have a fitted effect of over 40% in size
In short: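 Cytotoxicity read in the same wells as the CRE-bla HEK293T antagonist assay: after 3 h compound with 0.25 uM NKH477 final and 2 h beta-lactamase substrate, CellTiter-Glo luminescence measured.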

[2] = cAMP Responsive Elements (CRE) small molecule agonists, cell-based qHTS assay: qHTS cell viability counter screen (AID 2060914);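 note: viability read after 3 h of compound exposure; nearly all actives have a fitted effect of over 50% in size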
In short: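 Cells are seeded and incubated 18 h, treated with compounds in DMSO for 3 h, read for the bla reporter, then given CellTiter-Glo; luminescence is measured after 30 min at room temperature.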

Row | Compound | Potency [1] | Potency [2] | viability change, negative = cytotoxic [1] | activity change, negative = cytotoxicity [2]
1 | c1ccc2sc(SSN3CCOCC3)nc2c1 | inactive | inactive |  | 
2 | C=CCCCCCCCCOC(C)=O | inactive | inactive |  | 
3 | CCCCCCCCCCCCCCN(C)C |  |  | 8.85% [at 18.9 µM] | -15% [at 18.9 µM]
4 | CC(=O)OCC(=O)[C@@]1(O)CCC2C3CCC4=CC(=O)CC[C@]4(C)C3[C@@H](O)C[C@@]21C (stereo partly drawn) | inactive | inactive |  | 
